Screening data from PubChem BioAssay.
Pf growth 96h – P. falciparum growth inhibition at 96 hour, primary screen for plastid delayed-death inhibitors. Potency, µM (doses to about 28.7 µM), inactives show at the top dose activity change, negative = inhibition, usual class: inhibitors. P. falciparum luciferase reporter growth, 96 h. AID 504834. 320,000 tested, 6.9% active; note: potency is the fitted concentration of half-maximal effect; % is set by controls: 0 for no effect and ±100 for the full control effect
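P. falciparum expressing integrated firefly luciferase grown in erythrocytes (2% hematocrit, 0.05% parasitemia final) with compounds for 96 hours at 37 C, 5% CO2. Growth inhibition read as loss of luminescence after adding luciferase detection reagent.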
Shiga toxin inh – inhibitors of Shiga toxin in Vero cells | Vero cells, Shiga toxin protein synthesis inhibition reporter | inhibition, % at 38.7 µM | 290,000 tested, 9.2% active | AID 2315; in the data active = inhibition mostly above about 28%, no sharp cut-off; inactive = mostly below about 43%; note: 0% is about no effect
Pf growth 48h – P. falciparum growth inhibition at 48 hours (one generation). P. falciparum luciferase growth in erythrocytes, 48 h. Potency, µM (series often up to 28.7 µM), inactives show top-dose activity change, negative = inhibition, usual class: inhibitors. 310,000 tested, 5.9% active. AID 504832; note: potency is the fitted concentration of half-maximal effect; % is set by controls: 0 for no effect and ±100 for the full control effect
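Read-out is firefly luciferase luminescence from an integrated reporter in P. falciparum, so falling signal marks reduced parasite growth. Infected erythrocytes were at 2% hematocrit and 0.1% parasitemia (final) in Albumax-supplemented RPMI 1640.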
HCMV antiviral – inhibitors of human cytomegalovirus; AID 1259415; activity change, negative = inhibition, % at 57.5 µM; HFF cells, HCMV-luciferase reporter, 72 h; stronger effect = lower value; 410,000 tested, 4.5% active; in the data active = activity change below about -60%; inconclusive = no clear call, values can overlap the other calls; inactive = above about -39%; note: % is set by controls: 0 for no effect and ±100 for the full control effect
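Human foreskin fibroblasts infected with luciferase-reporter HCMV at MOI 1 PFU/cell, compounds at two doses. Luciferase measured 72 h post infection; normalized to buffer-only basal and Salinomycin (10uM) controls.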
CHX counter – counter-screen hit for Shiga toxin inhibitors, cycloheximide; max response, %; 300,000 tested, 12% active; cell reporter, cycloheximide protein synthesis inhibition counterscreen; in the data active = max response mostly above about 13%, no sharp cut-off; inactive = mostly below about 14%; note: read at 38.3 µM for the half of the compounds with a filed dose; 0% is about no effect
The depositor's hits bear a star; i = inactive; ? = inconclusive; . = no result shown; + = active, no number. Sampled rows, rich in hits. Any-hit rate of the full collection: about 20%. Unless noted, calls come from the whole dose curve; as a rule, active = well fitted inhibition curve with a large enough effect; inconclusive = small, poorly fitted or top-dose-only effect, or another doubt; inactive = no such curve, though single readings can be large or run the other way.

SMILES	Pf growth 96h	Shiga toxin inh	Pf growth 48h	HCMV antiviral	CHX counter
CCN(CC)S(=O)(=O)c1cccc(C(=O)NC(Cc2c[nH]c3ccccc23)c2nnc3n2CCCCC3)c1 (centres undefined)	10.4µM*	15.4	?	-3.2	13.9
Clc1ccccc1-c1nnc(-c2ccc3c(c2)OCO3)o1	?	93.3*	i	115.3	28.5*
O=C(NCC1CCN(C(=O)c2c(F)c(F)c(F)c(F)c2F)CC1)c1c(F)c(F)c(F)c(F)c1F	?	-16.1	-8.1%	-13.8	11.4
CC(C)C[C@@H]1NC(=O)[C@H](Cc2ccc(O)cc2)NC(=O)c2cc([N+](=O)[O-])cc(I)c2NCCC[C@@H](C(N)=O)NC1=O	10.4µM*	-10.7	?	.	-3.6
O=C(NNc1ccccc1[N+](=O)[O-])Nc1ccc(Cl)c(Cl)c1	?	15.8*	-5.2%	17.5	16.9
CN(C)CCCNC(=O)c1ccc(=O)[nH]n1	-12.6%	12.7	?	?	-0.5
CCOC(=O)c1cnc2c(ccc3ccccc32)c1N	139.3%	.	91.9%	46.0	34.3*
COc1ccc(/C(C)=N/Nc2ccccc2Cl)c(O)c1	207.8%	47.6*	114.2%	0.0	36.9*
CCOc1ccc2ncc(S(=O)(=O)c3ccc(C)cc3)c(N3CCC4(CC3)OCCO4)c2c1	7.38µM*	-8.5	11.7µM*	-89.8*	-1.2
Cc1onc(-c2c(Cl)cccc2Cl)c1C(=O)c1c[nH]c(C(=O)NCC2CCCO2)c1 (centres undefined)	?	26.5	10.4µM*	-6.5	-0.1
CN(C)S(=O)(=O)c1ccc(N2CCCC2)c(C(=O)Nc2ccc(F)cc2F)c1	?	.	?	-27.6	.
N/C(=N\OC(=O)Cc1ccc(-c2ccccc2)cc1)c1cccc([N+](=O)[O-])c1	37.6%	-18.6	30.8%	-34.1	-1.6
COc1ccc2c(c1)CC(C(=O)NCc1ccc(F)cc1)CO2 (centres undefined)	.	.	.	-12.5	.
Nc1cc(=O)[nH]c(SC/C=C/c2ccccc2)n1	108.2%	28.6	25.7%	-1.5	16.4
Cc1ccc(Sc2cc(C)nc(-c3ccccn3)n2)cc1	?	46.4	?	-75.8*	30.8*
COc1ccc(NS(=O)(=O)c2cccc3cccnc23)cc1	?	-9.3	-7.7%	-8.5	-1.1
CCN(c1ccccc1)S(=O)(=O)c1ccc2[nH]cc(C(=O)NCc3ccc(C)cc3)c(=O)c2c1	.	.	.	-0.8	.
C/C(=C\c1ccccc1)C(=O)Nc1nccs1	-0.2%	152.0*	244.2%	?	48.9*
Cc1ccc(S(=O)(=O)c2c(N)n(/N=C/c3ccco3)c3nc4ccccc4nc23)cc1	?	10.8	6.57µM*	-7.6	-1.1
O=C(/C=C/c1cc2ccccc2o1)c1ccccc1O	114.1%	78.5*	125.7%	-15.9	41.4*
O=C(Cn1cc(C(F)(F)F)ccc1=O)N/N=C/c1ccc(Cl)cc1	44.4%	-11.9	40.0%	28.0	-1.4
Cc1ccc(OCCCNC2CCCC2)cc1	26.7%	-15.0	9.4%	-6.4	-2.5
S=C(NCCc1ccccc1)N1CCC2CC1c1cc(-c3ccc4c(c3)OCO4)ccc12 (centres undefined)	.	.	.	-74.5*	.
CC1CN(S(=O)(=O)c2ccc(C(=O)OCc3ccc(C#N)cc3)cc2)CC(C)O1 (centres undefined)	?	.	?	24.9	.
COc1ccc(CN2C[C@@H](CO)O[C@@H](n3cnc4c(N5CCCC5)ncnc43)C2)cc1	.	.	.	-8.0	.
SMILES	Pf growth 96h	Shiga toxin inh	Pf growth 48h	HCMV antiviral	CHX counter
O=C(NNC(=O)c1ccc(NC(=O)c2ccccc2)cc1)c1ccccc1	?	-10.6	26.1%	-13.5	-1.1
Cc1cccc(CSc2nc3[nH]ncc3c(=O)[nH]2)c1	3.2%	24.0	21.0%	69.8	27.2
CSC(C(=O)c1cc2ccccc2o1)c1ccccc1 (centres undefined)	17.6%	.	12.4%	90.6	.
COc1cc2c(cc1OC)C(c1cccs1)N(C(=S)NC(C)C)CC2 (centres undefined)	?	-1.6	2.62µM*	35.8	-2.4
CC(=O)Nc1ccc(/C(C)=N\NC(=O)c2ccc(-c3ccccc3)cc2)cc1	?	7.2	0.657µM*	.	12.5
CN(C)c1ccc(N2CN=C3SCC(=O)N3C2)cc1	?	97.9*	1.47µM*	30.1	86.3*
Nn1c(CN2CCCCC2)nc2ccccc2c1=O	2.33µM*	-1.8	32.4%	41.3	-0.6
c1cn2cc(-c3ccc4c(c3)OCO4)nc2s1	-17.6%	94.9*	-18.2%	30.5	45.9*
Cc1cc(=O)[nH]c(SCc2ccccc2)n1	2.7%	-0.3	11.7µM*	19.0	2.5
Cc1ccc(C(=O)NC2CC3CCCC(C2)N3C(=S)NCc2ccco2)cc1 (centres undefined)	32.6%	-7.5	10.4µM*	-27.5	0.9
Cc1ccc(NC(=O)C(C)Oc2ccccc2)cc1S(=O)(=O)N1CCCCCC1 (centres undefined)	?	.	6.57µM*	-21.3	.
O=C(CSc1nc(-c2ccccc2)cs1)NCCCN1CCCC1=O	.	.	.	7.0	.
COc1ccc(C2/C=C\CN(C(=O)C3CCCC3)[C@H](Cc3ccccc3)C(=O)N2Cc2ccc(F)cc2)cc1 (some centres undefined)	10.4µM*	5.3	8.28µM*	8.8	1.3
FC(F)(F)c1cccc(NC(=S)NCCc2ccccn2)c1	?	15.1	-22.5%	-29.7	17.5
Cc1c(N=C2NC(=O)/C(=C/c3ccc(O)cc3)S2)c(=O)n(-c2ccccc2)n1C	-19.1%	45.2	-9.0%	?	3.8
COC(=O)[C@@]12C[C@@H](CC(=O)NCCCN3CCCC3=O)C(=O)N(CCc3ccc(OC)c(OC)c3)C1=CCC(C)(C)C2	.	.	.	21.4	.
CN1CCN(c2nc3c(c(=O)[nH]c(=O)n3C)n2CCCSc2ncccn2)CC1	13.1µM*	-13.4	0.1%	21.8	-0.7
O=C(Nc1ccccc1)Nc1ccc2ccccc2c1	140.7%	81.0*	40.4%	?	51.7*
O=C(Cc1ccccc1[N+](=O)[O-])Nc1ccc2c(c1)OCCO2	?	88.9*	86.2%	-10.3	54.6*
Cc1[nH]c(=O)c(C#N)cc1-c1ccccc1	-0.2%	-8.8	-12.5%	22.5	-1.9
COc1ccc2c(c1)c(C(=O)CN1CCc3ccccc3C1)c(C)n2C	?	-5.0	-69.5%	65.5	-2.0
COc1ccc(S(=O)(=O)N2CCN(C(=O)c3ccccn3)CC2)cc1	-1.4%	.	0.0%	-25.2	.
CCCCC(=O)Nc1nnc(SCc2cc(=O)n3cc(C)ccc3n2)s1	.	.	.	-29.2	.
O=C(Nc1c(-c2ccc(F)cc2)nc2ccccn12)c1ccccc1F	.	.	.	-8.6	.
Cc1ccc(-c2nnc(-c3ccc(NC(=O)c4ccco4)cc3)o2)cc1	?	18.6	-28.6%	-14.5	1.9
CCC(=O)Nc1ccc(-c2cc3ccccc3oc2=O)cc1	15.9%	107.4*	43.9%	9.5	37.6*
CCOc1ccc(S(=O)(=O)NCCC(=O)NCC(c2ccc(OC)cc2)N2CCOCC2)cc1 (centres undefined)	.	.	.	25.0	.
